Test results published in ChEMBL document CHEMBL4513216, “Probing the Open Global Health Chemical Diversity Library for Multistage-Active Starting Points for Next-Generation Antimalarials” (ACS Infect Dis, 2020).
Hit rate of the full screen: of about 68,000 compounds, about 2,700 (4%) showed an effect of 50% or more. Many of the other results were omitted from the sample, so strong results are more common in it than they were.

Test system: Plasmodium berghei
Test: Screen against P. berghei liver stage (PbLuc), transformed with Luciferase, at 2uM
Assay type: functional, HepG2
Settings: tested at 2 uM

First: CC(C)(C)Oc1ccc(CN)c(C(F)(F)F)c1
Second: CC(C)Oc1ccc(CN)c(C(F)(F)F)c1
The INHIBITION of the first is higher: 50.01% for the first, 28.94% for the second.

Going from `NCc1ccc(Oc2ccc(F)c(F)c2)cc1C(F)(F)F` to `CN1CCC(N(C)C(=O)CCc2ccc(F)c(F)c2)C1=O` (centres undefined), the INHIBITION falls from 30.1% to 20.14%.

Going from `CN1CCC(N(C)C(=O)CSc2ccc(F)c(F)c2)C1=O` (centres undefined) to `CC(C)c1ccc(CCC(=O)N(C)C2CCN(C)C2=O)cc1` (centres undefined), the INHIBITION rises from -15.11% to 71.91%.

First: COc1cccc(CC(=O)N2CC[C@@H](OC)[C@@H]2Cc2cccnc2)c1
Second: COCCOc1cccc(C(=O)N2CCCC(n3ccnc3C)C2)c1 (centres undefined)
The INHIBITION of the first is lower: 8.18% for the first, 27.55% for the second.

First: COC[C@@]12CCO[C@@H]1CCN(C(=O)Cc1ccccc1C)C2
Second: COC[C@@]12CCO[C@@H]1CCN(C(=O)Cc1ccccc1F)C2
The INHIBITION of the first is higher: 54.56% for the first, -26.85% for the second.

Compared with `COC[C@@]12CCO[C@@H]1CCN(C(=O)Cc1ccc(C)cc1)C2`, `COCCN1CCO[C@H]2CCN(C(=O)c3cccs3)CC[C@@H]21` is higher in INHIBITION: 11.37% for the first, 34.19% for the second.

Going from `CN(Cc1ccc2c(c1)OCO2)C(=O)NCCc1cnn(C)c1` to `COc1ccc(CN(C)C(=O)Cc2c(C)nn(C)c2C)cc1F`, the INHIBITION rises from -0.12% to 51.31%.

Going from `COCC(=O)NC1CC2(CCN(Cc3ccco3)CC2)c2ccccc21` (centres undefined) to `O=C1NC2(CCN(Cc3ccccc3Cl)CC2)CC1c1ccccc1` (centres undefined), the INHIBITION rises from -40.39% to 5.92%.

Compared with `COc1cccc(C(=O)NS(=O)(=O)c2cccc(C#N)c2)c1`, `COc1ccc(C(=O)NS(=O)(=O)c2cccc(C#N)c2)cc1` is higher in INHIBITION: -49.9% for the first, 66.2% for the second.

Compared with `COc1cc(C(=O)NS(=O)(=O)c2cccc(C#N)c2)ccc1C`, `CCOc1cc(C(=O)NS(=O)(=O)c2cccc(C#N)c2)ccc1OC` is higher in INHIBITION: 23.92% for the first, 64.16% for the second.

Compared with `CCOc1cccc2c1OCC(C(=O)NS(=O)(=O)c1cncc(Br)c1)=C2`, `CCOc1cccc2c1OCC(C(=O)NS(=O)(=O)c1ccc(Br)s1)=C2` is lower in INHIBITION: 51.94% for the first, -20.93% for the second.

First: COc1cc(C(=O)NS(=O)(=O)c2cccc(C#N)c2)cc(OC)c1C
Second: COc1cc(C(=O)NS(=O)(=O)c2cccc(C#N)c2)cc(OC)c1Br
The INHIBITION of the first is lower: -15.28% for the first, 41.76% for the second.

First: COc1ccc(C(=O)NS(=O)(=O)c2cncc(Br)c2)cc1OC
Second: COc1ccc(C(=O)NS(=O)(=O)c2cncc(Br)c2)cc1
The INHIBITION of the first is lower: -10.6% for the first, 53.12% for the second.

Going from `COC(=O)c1ccc(C(=O)NS(=O)(=O)c2cncc(Br)c2)cc1` to `CCOc1cccc2c1OCC(C(=O)NS(=O)(=O)c1ccc(Cl)cc1)=C2`, the INHIBITION rises from -8.83% to 30.91%.

Compared with `COc1ccc(CN2CC[C@@H]3[C@H]2CCC(=O)N3c2cnn(C)c2)cc1`, `COc1ccc2c(c1)CC(NCCCn1cc(C)cn1)CC2` (centres undefined) is higher in INHIBITION: -41.29% for the first, -0.75% for the second.

Going from `NC(=O)C1CCN(C(=O)c2cccn2Cc2cccs2)C1` (centres undefined) to `CN(C)CC1(O)CCCN(C(=O)c2ccccc2-n2cccn2)C1` (centres undefined), the INHIBITION rises from -8.9% to -6.64%.

Compared with `CCC(C)(C)NC(=O)CN(Cc1cccc(O)c1)C1CCC(O)CC1` (centres undefined), `COc1cccc(CN(C)S(=O)(=O)N2CCOCC2)c1` is higher in INHIBITION: 6.85% for the first, 11.97% for the second.

Going from `Cn1cc(CN2CCC(F)(F)C3(CCN(c4ncccn4)C3)C2)cn1` (centres undefined) to `Cn1cc(N2CC3(COCCN(Cc4ccsc4)C3)OCC2=O)cn1` (centres undefined), the INHIBITION falls from 11.54% to -17.88%.

Going from `COC(=O)c1ccc(NCc2csc(C)n2)cc1Cl` to `COCC(NC(=O)NCc1sccc1C)c1ccco1` (centres undefined), the INHIBITION rises from -37.11% to -6.4%.

Compared with `CCOc1c(Br)cc(C2c3c(n[nH]c3C)N=C3COC(=O)C32)cc1OC` (centres undefined), `Cc1nn(C)c(C)c1CN(C)S(=O)(=O)c1c(C)n[nH]c1C` is higher in INHIBITION: -54.78% for the first, 16.49% for the second.

First: Cc1nc(C)c(C(=O)N2CCCc3c(F)cccc32)o1
Second: Cc1nc(C)c(C(=O)N2CCc3c(C)cccc32)o1
The INHIBITION of the first is higher: 54.77% for the first, 43.28% for the second.

First: Cc1nc(C)c(C(=O)N2CCCc3c(F)ccc(F)c32)o1
Second: COc1ccc(NC(=O)Cc2c(C)nn(C)c2C)cc1F
The INHIBITION of the first is higher: 44.71% for the first, 18.15% for the second.

Compared with `COc1ccc(CNC[C@H]2COCc3nc4cccnc4n32)cn1`, `COc1ncccc1C(=O)N1CCC(Nc2ccc(C)nn2)CC1` is higher in INHIBITION: -8.63% for the first, 62.13% for the second.

Going from `CC1CCN(C(=O)c2cccc3ncccc23)CC1` to `Cc1ccc(NC2CCN(C(=O)c3cccnc3O)CC2)nn1`, the INHIBITION falls from -29.11% to -31.57%.

Going from `CN(C)C(C(=O)N1CC(c2ccccn2)C1)c1cccc(F)c1` (centres undefined) to `CN(C)CCOCC1CN(Cc2cccc(F)c2)Cc2nccn2C1` (centres undefined), the INHIBITION falls from 12.35% to -0.23%.

Compared with `Cn1ccnc(Sc2ccc(O)cc2)c1=O`, `Cc1ccc(Sc2nccn(C)c2=O)cc1` is higher in INHIBITION: -31.15% for the first, -2.44% for the second.

First: Cn1ccnc(Sc2ccccc2)c1=O
Second: c1ccc(CN2CCNCC(Cc3cnccn3)C2)cc1 (centres undefined)
The INHIBITION of the first is higher: 50.53% for the first, 6.19% for the second.

Compared with `CN(Cc1cccc(Cl)c1)S(=O)(=O)N1CCOCC1`, `CN(Cc1cccc(F)c1)S(=O)(=O)N1CCOCC1` is lower in INHIBITION: 50.74% for the first, 46.57% for the second.

First: CCc1nc(CN2CCOC(CN(CC)c3cccnn3)C2)cs1 (centres undefined)
Second: CCn1c(C)cc(C(=O)N2CCC(Nc3cccnn3)CC2)c1C
The INHIBITION of the first is lower: -24.11% for the first, 56.58% for the second.

Going from `CN1CCN(Cc2cn3c(n2)CN(C(=O)c2cccn2C)CC3)CC1` to `CN(C)CCN1CCO[C@H]2CCN(C(=O)c3cccs3)CC[C@@H]21`, the INHIBITION rises from -36.65% to 33.11%.

Going from `O=C(c1ccc(NC2CC2)nc1)N1CCC(Nc2cccnn2)CC1` to `O=C(c1ccc2cc[nH]c2c1)N1CCC(Nc2cccnn2)CC1`, the INHIBITION falls from 22.1% to -16.42%.

Compared with `CC(Cn1cccn1)C(=O)N1CCC(Nc2cccnn2)CC1` (centres undefined), `CC(C(=O)N1CCC(Nc2cccnn2)CC1)n1cccn1` (centres undefined) is lower in INHIBITION: 57.23% for the first, 9.17% for the second.

Going from `CCOc1ncccc1C(=O)N1CCC(Nc2ccc(C)nn2)CC1` to `CCn1c(C)cc(C(=O)N2CCC(Nc3ccc(C)nn3)CC2)c1C`, the INHIBITION rises from -23.94% to 13.88%.

Going from `O=C(c1ccc2[nH]nnc2c1)N1CCC(Nc2cccnn2)CC1` to `O=C(c1ccc2[nH]c(=O)[nH]c2c1)N1CCC(Nc2cccnn2)CC1`, the INHIBITION rises from -23.42% to 53.45%.

Compared with `CC(C(=O)N1CCC(Nc2cccnn2)CC1)n1ccnc1` (centres undefined), `CN(Cc1cccnc1)C[C@@H]1OC[C@H]2CN(C(=O)C3CC3)CC[C@H]21` is higher in INHIBITION: -12.48% for the first, 20.21% for the second.

First: Cc1cc(NS(=O)(=O)CC2CCCCO2)ccc1F (centres undefined)
Second: Cc1ncccc1NC(=O)[C@H]1C[C@@H]2CCN(Cc3ccsc3)C[C@H]2O1
The INHIBITION of the first is lower: -40.47% for the first, -30.39% for the second.

Going from `CCc1ncc2c(n1)CN(CC(=O)Nc1nncs1)CC2` to `CCc1nccn1CC(=O)N1C[C@@H]2CC[C@H]1CN(c1ncccn1)C2`, the INHIBITION falls from 21.12% to -54.76%.

First: Cc1nc(CNC(=O)C(C)Oc2ccccc2F)no1 (centres undefined)
Second: CCOCCOC(C)C(=O)NCc1cn2cc(Cl)ccc2n1 (centres undefined)
The INHIBITION of the first is lower: -8.04% for the first, 52.74% for the second.

First: CC1CCN(c2nc3cn(Cc4cccc(F)c4)c(=O)c-3c[nH]2)CC1
Second: Cc1nc(CN2CCCN(Cc3nc4c(F)cccc4[nH]3)CC2)no1
The INHIBITION of the first is lower: 12.59% for the first, 27.86% for the second.

First: Cc1cc(C(=O)N(C)C)nc(C2(C)CCCN2c2ccccc2)n1 (centres undefined)
Second: CC(C)NC(=O)c1cc2c(c3ccccc3n2C)n1C(=O)N(C)C
The INHIBITION of the first is higher: 9.9% for the first, 9.21% for the second.

Compared with `Cc1nc(C)n(CC2CCCN(CCOc3ccccc3C#N)C2)n1` (centres undefined), `COCCN(CCN(C)C)C(=O)NC1CCc2ccccc2C1` (centres undefined) is higher in INHIBITION: -70.51% for the first, 62.39% for the second.

First: CS(=O)(=O)N1CCO[C@@H]2CCN(C(=O)c3cccs3)CC[C@H]21
Second: O=C(c1ccco1)N1CCOCC2(CCN(C3CCOCC3)C2)C1 (centres undefined)
The INHIBITION of the first is higher: 51.36% for the first, -68.56% for the second.

First: O=C(C1CC1)N1CCN2C[C@@H](CO)[C@H](c3ccccc3)[C@H]2C1
Second: CN(C)C(=O)NCc1cc2n(n1)CCCN(CC1[C@H]3CNC[C@@H]13)C2 (some centres undefined)
The INHIBITION of the first is lower: 14.45% for the first, 14.46% for the second.

Compared with `CC=C(C)C(=O)NS(=O)(=O)c1ccc(Cl)cn1`, `COc1cc(-n2cccc2)c(Cl)cc1C(=O)NS(C)(=O)=O` is higher in INHIBITION: -40.56% for the first, 1.06% for the second.

Compared with `COc1cc(CN(C)C(=O)Cc2c(C)nn(C)c2C)ccc1OC(F)F`, `CCCNC(=O)c1cc2c(c3ccccc3n2C)n1C(=O)N(C)C` is higher in INHIBITION: -51.9% for the first, -15.3% for the second.

Going from `O=S1(=O)CCCN1Cc1coc(-c2cccs2)n1` to `O=C(OC1CCC1)c1ncccc1C(F)(F)F`, the INHIBITION rises from 21.33% to 46.63%.

First: COCCN(CCN(C)C)C(=O)NC1CC1
Second: COCCN(CCOC)C(=O)NC1CCCCC1
The INHIBITION of the first is lower: -25.13% for the first, -20.08% for the second.

Going from `CC1(c2ccc(Br)cc2)CC(=O)N(CCC(N)=O)C1=O` (centres undefined) to `CCC(CC)C(=O)NCc1cn2cc(Br)ccc2n1`, the INHIBITION falls from -10% to -10.87%.

Compared with `CN(CC(C)(CO)CO)C(=O)Nc1cc(Cl)cc(Cl)c1`, `CN(C)C(=O)n1c(C(=O)NC(C)(C)CO)cc2c1c1ccccc1n2C` is higher in INHIBITION: -1.72% for the first, 50.35% for the second.

First: Cc1cc(C)n(C2=NC(NCCCO)c3c(sc4c3CCCC4)N2)n1 (centres undefined)
Second: CC(C)N(CCCNC(=O)C1CCOCC1)S(C)(=O)=O
The INHIBITION of the first is higher: 30.54% for the first, 18.14% for the second.

Compared with `Fc1cnc(N2CCO[C@H]3[C@H](OCC4CCOCC4)CC[C@@H]32)nc1`, `O=C(OC1CCC1)c1ncccc1OCC(F)(F)F` is higher in INHIBITION: -39.98% for the first, 21.72% for the second.

First: CCOCCOC(C)C(=O)NCc1cn2cc(Br)ccc2n1 (centres undefined)
Second: O=C(O)c1ncccc1OCC(F)(F)F
The INHIBITION of the first is lower: -4.1% for the first, 55.73% for the second.
